Reference: PubChem BioAssay AID1159580 (chemical genetic matrix, 2015)
Several values for one entry are separate records, joined by “and”; a condition that tells them apart may be missing. Equal entries are not always repeated. Among all 5,500 compounds or so, about 2,000 (36%) were called active. Not shown: some 18% with an inconclusive outcome. Rule as the data show it: active = normalized growth mostly below about 0.91 (no sharp cut-off); inconclusive = no clear call, values can overlap the other calls; inactive = mostly above about 0.92. The list shows a part of the results.

Experiment: chemical genetic growth profiling, strain panel (AID 1159580);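 also: tested at 20 µM; growth read once vehicle control cultures reached saturation at 30 °C; 1 = growth at the plate median or of vehicle wells; lower values mean less growth of the strain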
Conditions: S. cerevisiae deletion strains, growth OD

Measured: normalized growth

NCC(N)C(=O)c1ccccc1 (stereo not drawn)
inactive: locus YAL013W, strain DEP1, hits give low values 1.01 | locus YAL021C, strain ccr4, hits give low values 0.979 | locus YAL026C, strain drs2, hits give low values 1.06 | locus YAL030W, strain snc1, hits give low values 1.02 | locus YBL061C, strain skt5, hits give low values 1.03 | locus YBR009C, strain hhf1, hits give low values 1.04 | locus YBR021W, strain FUR4, hits give low values 0.993 | locus YBR023C, strain chs3, hits give low values 1.02 | locus YBR171W, strain sec66, hits give low values 1.04 | locus YBR229C, strain ROT2, hits give low values 1.01 | locus YBR231C, strain swc5, hits give low values 1.02 | locus YBR279W, strain paf1, hits give low values 1.03 | locus YCL011C, strain gbp2, hits give low values 1.02 | locus YCL016C, strain dcc1, hits give low values 1.01 | locus YCL029C, strain bik1, hits give low values 0.995 | locus YCL061C, strain MRC1, hits give low values 1.03 | locus YCL069W, strain vba3, hits give low values 1.02 | locus YCR088W, strain abp1, hits give low values 1.02 | locus YDL005C, strain med2, hits give low values 1.03 | locus YDL035C, strain GPR1, hits give low values 1.02 | locus YDL040C, strain nat1, hits give low values 1.02 | locus YDL074C, strain BRE1, hits give low values 1.01 | locus YDL101C, strain DUN1, hits give low values 1.01 | locus YDL185W, strain tfp1, hits give low values 1 | locus YDL192W, strain arf1, hits give low values 1.01 | locus YDR001C, strain nth1, hits give low values 1.01 | locus YDR069C, strain doa4, hits give low values 1.02 | locus YDR101C, strain arx1, hits give low values 0.997 | locus YDR137W, strain rgp1, hits give low values 1.03 | locus YDR150W, strain NUM1, hits give low values 1.01 | locus YDR159W, strain sac3, hits give low values 1.05 | locus YDR162C, strain NBP2, hits give low values 1.02 | locus YDR195W, strain ref2 1.01 | locus YDR297W, strain sur2, hits give low values 1.02 | locus YDR318W, strain mcm21, hits give low values 1.01 | locus YDR334W, strain swr1, hits give low values 1.02 | locus YDR335W, strain msn5, hits give low values 1.03 | locus YDR388W, hits give low values 0.998 | locus YDR392W, strain spt3, hits give low values 0.962 | locus YDR502C, strain sam2, hits give low values 0.988 | locus YEL003W, strain gim4, hits give low values 1.04 | locus YEL037C, strain rad23, hits give low values 1.03 | locus YEL061C, strain CIN8 (second series), hits give low values 1.03 | locus YEL061C, strain CIN8, hits give low values 1.01 | locus YER015W, strain faa2, hits give low values 1.03 | locus YER016W, strain bim1, hits give low values 1.03 | locus YER110C, hits give low values 1 | locus YER111C, strain swi4, hits give low values 1.03 | locus YER155C, strain BEM2 (second series), hits give low values 0.99 | locus YER155C, strain BEM2, hits give low values 1.01 | locus YER167W, strain BCK2, hits give low values 1.01 | locus YFR010W, strain ubp6, hits give low values 1.03 | locus YGL078C, strain dbp3, hits give low values 1.02 | locus YGL086W, strain mad1, hits give low values 0.999 | locus YGL167C, strain pmr1, hits give low values 1.03 | locus YGL173C, strain kem1, hits give low values 1.06 | locus YGL227W, strain vid30, hits give low values 1.02 | locus YGL240W, strain doc1, hits give low values 1.01 | locus YGL248W, strain PDE1, hits give low values 1.02 | locus YGL253W, strain hxk2, hits give low values 1.05 | locus YGR135W, strain pre9, hits give low values 1 | locus YGR229C, strain SMI1, hits give low values 1.02 | locus YGR252W, strain gcn5, hits give low values 0.96 | locus YHR013C, strain ard1, hits give low values 1.04 | locus YHR027C, strain rpn1, hits give low values 1.04 | locus YHR030C, strain SLT2, hits give low values 1.01 and 0.973 | locus YHR079C, strain IRE1 (second series), hits give low values 1 | locus YHR079C, strain IRE1, hits give low values 0.97 | locus YHR094C, strain hxt1, hits give low values 0.996 | locus YHR129C, strain ARP1, hits give low values 1.01 | locus YHR142W, strain chs7, hits give low values 1.05 | locus YHR200W, strain rpn10, hits give low values 0.999 | locus YIL066C, strain RNR3, hits give low values 1.01 | locus YIL073C, strain SPO22, hits give low values 0.986 | locus YIL125W, strain kgd1, hits give low values 1 | locus YIR030C, strain dcg1, hits give low values 1 | locus YJL092W, strain hpr5, hits give low values 1.03 | locus YJL095W, strain BCK1 (second series), hits give low values 1.03 | locus YJL095W, strain BCK1, hits give low values 1.02 and 0.963 | locus YJL115W, strain asf1, hits give low values 1.03 | locus YJL129C, strain trk1, hits give low values 1.04 | locus YJL134W, strain LCB3, hits give low values 1.01 | locus YJL154C, strain vps35, hits give low values 1.02 | locus YJL164C, strain tpk1, hits give low values 1.03 | locus YJL166W, strain qcr8, hits give low values 1.02 | locus YJL168C, strain set2, hits give low values 1.01 | locus YJL187C, strain SWE1 (second series), hits give low values 1 | locus YJL187C, strain SWE1, hits give low values 1.05
